This is an account of results in ChEMBL document CHEMBL3988442, “University of Dundee, Small-Polar-MMV Screening Library” (2021).

The structures appear in SMILES notation. For some of these results: Results with a measured potency or affinity are listed apart.

Holding throughout (design): scale not given: direction of the effect not stated beside the values
Test [1] addresses Protein translocase subunit SecA (Escherichia coli (strain K12)) (UniProt P10408). In words: Assay to Identify E. coli SecA ATPase Inhibitors. In kind it is functional. Particulars: 30 µM.
The target of test [2] is T1, Ubiquitin-activating enzyme e1, putative (Leishmania donovani (strain BPK282A1)) (UniProt E9BSI1).
T1 sequence (whole entry): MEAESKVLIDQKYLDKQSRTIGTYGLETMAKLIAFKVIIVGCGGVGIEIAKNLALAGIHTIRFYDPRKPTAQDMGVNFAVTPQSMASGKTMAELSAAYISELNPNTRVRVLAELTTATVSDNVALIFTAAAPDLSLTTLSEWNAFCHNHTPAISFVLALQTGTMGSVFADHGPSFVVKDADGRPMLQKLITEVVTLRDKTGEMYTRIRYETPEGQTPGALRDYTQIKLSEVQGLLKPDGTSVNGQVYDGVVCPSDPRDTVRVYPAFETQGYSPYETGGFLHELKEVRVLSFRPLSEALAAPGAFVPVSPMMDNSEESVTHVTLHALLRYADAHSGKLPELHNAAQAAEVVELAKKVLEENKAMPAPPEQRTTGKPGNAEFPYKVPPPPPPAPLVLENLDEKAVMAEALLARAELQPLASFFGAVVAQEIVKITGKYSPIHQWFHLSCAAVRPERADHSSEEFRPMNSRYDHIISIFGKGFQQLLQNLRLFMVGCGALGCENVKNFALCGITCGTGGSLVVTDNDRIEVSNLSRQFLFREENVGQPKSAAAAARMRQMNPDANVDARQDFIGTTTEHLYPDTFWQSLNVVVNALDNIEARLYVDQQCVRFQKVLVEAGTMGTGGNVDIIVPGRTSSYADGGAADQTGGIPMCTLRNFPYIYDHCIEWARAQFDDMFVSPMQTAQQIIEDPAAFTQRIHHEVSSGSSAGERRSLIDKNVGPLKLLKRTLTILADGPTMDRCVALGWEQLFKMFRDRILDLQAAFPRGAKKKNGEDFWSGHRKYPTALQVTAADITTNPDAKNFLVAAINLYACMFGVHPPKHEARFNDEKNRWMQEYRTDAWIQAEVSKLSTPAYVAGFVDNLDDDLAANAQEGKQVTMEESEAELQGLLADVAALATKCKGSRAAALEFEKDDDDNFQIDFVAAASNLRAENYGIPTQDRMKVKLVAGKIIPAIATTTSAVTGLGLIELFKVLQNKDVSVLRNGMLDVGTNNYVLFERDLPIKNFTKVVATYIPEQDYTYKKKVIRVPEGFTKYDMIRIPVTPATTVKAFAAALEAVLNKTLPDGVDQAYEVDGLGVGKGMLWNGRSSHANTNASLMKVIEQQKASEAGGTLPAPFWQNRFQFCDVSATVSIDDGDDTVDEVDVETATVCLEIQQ
The experiment in a line: Leishmania donovani Ubiquitin Activating Enzyme (LdE1). In kind it is functional. Particulars: 30 µM.

For test [3], the target named is AMP-activated protein kinase, AMPK (Homo sapiens) (UniProt P54646+O43741+P54619+Q9UGJ0+Q9Y478+Q13131+Q9UGI9). The experiment in a line: AMP-dependent Kinase enzyme assay. An in vitro enzyme assay that detects ADP turnover that is directly proportional to AMPK activity. This uses naive AMPK that is activated during the assay with MK-8722. Particulars: 30 µM. The class given is functional.

In test [4] the target is Sialic acid-binding Ig-like lectin 9 (Homo sapiens) (UniProt Q9Y336). In words: Hs-Siglec9 ALPHAscreen SOP 20170721. Particulars: 10 µM. A general note: Alpha assays give light when donor and acceptor beads are brought close together.
Sialic acid-binding Ig-like lectin 9 (Homo sapiens), sequence (Q9Y336 whole entry): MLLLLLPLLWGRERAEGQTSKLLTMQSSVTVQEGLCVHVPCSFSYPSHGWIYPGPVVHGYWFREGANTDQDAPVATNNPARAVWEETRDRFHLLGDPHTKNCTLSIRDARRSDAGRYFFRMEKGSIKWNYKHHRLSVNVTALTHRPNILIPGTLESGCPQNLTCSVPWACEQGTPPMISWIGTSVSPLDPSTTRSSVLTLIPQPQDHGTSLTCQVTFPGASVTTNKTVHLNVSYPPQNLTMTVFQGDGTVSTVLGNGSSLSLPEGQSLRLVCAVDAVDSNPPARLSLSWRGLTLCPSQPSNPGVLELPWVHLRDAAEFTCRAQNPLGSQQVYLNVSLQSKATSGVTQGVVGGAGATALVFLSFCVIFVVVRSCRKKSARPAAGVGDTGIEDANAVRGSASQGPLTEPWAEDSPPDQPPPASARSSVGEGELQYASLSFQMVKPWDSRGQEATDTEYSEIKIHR
For test [5], the system named is Trypanosoma cruzi. The experiment in a line: Trypanosoma cruzi phosphomannomutase and mannose-1-phosphate guanylyltransferase assay. As to conditions: 10 µM. The class given is functional.
For test [6], the target named is T2, Arginase-2, mitochondrial (Homo sapiens) (UniProt P78540).
T2 sequence (whole entry): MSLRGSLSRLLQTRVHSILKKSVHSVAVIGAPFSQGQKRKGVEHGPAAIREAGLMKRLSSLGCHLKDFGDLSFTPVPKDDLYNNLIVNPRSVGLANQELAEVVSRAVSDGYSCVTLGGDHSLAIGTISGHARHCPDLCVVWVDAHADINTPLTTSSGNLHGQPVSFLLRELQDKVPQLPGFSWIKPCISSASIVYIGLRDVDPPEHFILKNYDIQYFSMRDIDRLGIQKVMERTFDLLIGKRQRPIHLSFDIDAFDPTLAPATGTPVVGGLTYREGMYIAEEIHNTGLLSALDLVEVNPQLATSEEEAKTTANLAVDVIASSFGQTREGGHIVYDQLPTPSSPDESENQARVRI
In words: in vitro enzyme assay to detect the production of urea directly proportional to the activity of Arginase II. Note: in the data most compounds retested in dose-response had high values. The class given is functional. As to conditions: 33.3 µM.

The target in test [7] is T3, Proteasome subunit beta (Trypanosoma cruzi) (UniProt O96673).
T3 sequence (whole entry): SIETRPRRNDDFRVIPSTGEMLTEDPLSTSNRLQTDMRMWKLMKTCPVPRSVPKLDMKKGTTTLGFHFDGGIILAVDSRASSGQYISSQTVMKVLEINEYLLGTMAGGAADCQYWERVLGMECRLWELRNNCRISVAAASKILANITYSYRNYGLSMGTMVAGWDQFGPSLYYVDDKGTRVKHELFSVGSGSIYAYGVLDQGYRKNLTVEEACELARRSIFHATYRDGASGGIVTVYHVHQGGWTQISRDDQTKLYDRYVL
In words: Trypanosoma cruzi proteasome chymotrypsin-like activity (TcProtChymo) assay. Note: in the data most compounds retested in dose-response had high values. The class given is functional. As to conditions: 9.37 µM.

For test [8], the species on record is Homo sapiens. In words: To identify inhibition of the IFN signalling (Jak-Stat) pathway via expression of an eGFP reporter gene under the control of an IFN-stimulated response element (ISRE) containing MxA promoter. In kind it is functional. Particulars: 30 µM.
The target of test [9] is T4, Tyrosyl-tRNA synthetase, putative (Trypanosoma cruzi (strain CL Brener)) (UniProt Q4DSP6).
T4 sequence (whole entry): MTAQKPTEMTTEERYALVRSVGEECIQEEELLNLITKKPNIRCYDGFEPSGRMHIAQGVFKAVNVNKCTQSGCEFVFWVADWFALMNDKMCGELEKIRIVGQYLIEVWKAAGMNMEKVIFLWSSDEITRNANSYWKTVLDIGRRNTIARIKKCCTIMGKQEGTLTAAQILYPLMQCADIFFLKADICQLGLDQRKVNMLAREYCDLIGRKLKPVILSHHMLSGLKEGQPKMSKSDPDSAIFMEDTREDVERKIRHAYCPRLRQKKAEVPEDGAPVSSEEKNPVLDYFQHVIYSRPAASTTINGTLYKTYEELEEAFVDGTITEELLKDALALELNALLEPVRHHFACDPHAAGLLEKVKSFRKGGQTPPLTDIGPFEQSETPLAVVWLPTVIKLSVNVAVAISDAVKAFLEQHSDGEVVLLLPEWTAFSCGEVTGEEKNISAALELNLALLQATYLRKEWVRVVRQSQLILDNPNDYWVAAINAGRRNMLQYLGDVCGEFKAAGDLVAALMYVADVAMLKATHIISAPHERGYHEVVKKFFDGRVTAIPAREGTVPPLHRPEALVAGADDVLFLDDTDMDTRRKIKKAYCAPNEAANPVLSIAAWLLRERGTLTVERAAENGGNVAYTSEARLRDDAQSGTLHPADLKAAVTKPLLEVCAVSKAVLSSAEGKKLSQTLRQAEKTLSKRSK
In words: Trypanosoma cruzi tyrosyl tRNA synthetase (TcYRS) _High Tyrosine SOP. Note: in the data most compounds retested in dose-response had high values. In kind it is functional. As to conditions: 30 µM.

For test [10], the target named is T4, Tyrosyl-tRNA synthetase, putative (Trypanosoma cruzi (strain CL Brener)). The experiment in a line: Trypanosoma cruzi tyrosyl tRNA synthetase (TcYRS) SOP. The class given is functional. Particulars: 30 µM.
In test [11] the target is Chromo domain-containing protein 1 (Saccharomyces cerevisiae (strain ATCC 204508 / S288c) (Baker's yeast)) (UniProt P32657). The experiment in a line: ScCHD-1 Enzyme Inhibition Assay. Note: in the data most compounds retested in dose-response had high values. In kind it is functional. As to conditions: 30 µM.
Chromo domain-containing protein 1 (Saccharomyces cerevisiae (strain ATCC 204508 / S288c) (Baker's yeast)), sequence (P32657 whole entry, the tested form may be a part): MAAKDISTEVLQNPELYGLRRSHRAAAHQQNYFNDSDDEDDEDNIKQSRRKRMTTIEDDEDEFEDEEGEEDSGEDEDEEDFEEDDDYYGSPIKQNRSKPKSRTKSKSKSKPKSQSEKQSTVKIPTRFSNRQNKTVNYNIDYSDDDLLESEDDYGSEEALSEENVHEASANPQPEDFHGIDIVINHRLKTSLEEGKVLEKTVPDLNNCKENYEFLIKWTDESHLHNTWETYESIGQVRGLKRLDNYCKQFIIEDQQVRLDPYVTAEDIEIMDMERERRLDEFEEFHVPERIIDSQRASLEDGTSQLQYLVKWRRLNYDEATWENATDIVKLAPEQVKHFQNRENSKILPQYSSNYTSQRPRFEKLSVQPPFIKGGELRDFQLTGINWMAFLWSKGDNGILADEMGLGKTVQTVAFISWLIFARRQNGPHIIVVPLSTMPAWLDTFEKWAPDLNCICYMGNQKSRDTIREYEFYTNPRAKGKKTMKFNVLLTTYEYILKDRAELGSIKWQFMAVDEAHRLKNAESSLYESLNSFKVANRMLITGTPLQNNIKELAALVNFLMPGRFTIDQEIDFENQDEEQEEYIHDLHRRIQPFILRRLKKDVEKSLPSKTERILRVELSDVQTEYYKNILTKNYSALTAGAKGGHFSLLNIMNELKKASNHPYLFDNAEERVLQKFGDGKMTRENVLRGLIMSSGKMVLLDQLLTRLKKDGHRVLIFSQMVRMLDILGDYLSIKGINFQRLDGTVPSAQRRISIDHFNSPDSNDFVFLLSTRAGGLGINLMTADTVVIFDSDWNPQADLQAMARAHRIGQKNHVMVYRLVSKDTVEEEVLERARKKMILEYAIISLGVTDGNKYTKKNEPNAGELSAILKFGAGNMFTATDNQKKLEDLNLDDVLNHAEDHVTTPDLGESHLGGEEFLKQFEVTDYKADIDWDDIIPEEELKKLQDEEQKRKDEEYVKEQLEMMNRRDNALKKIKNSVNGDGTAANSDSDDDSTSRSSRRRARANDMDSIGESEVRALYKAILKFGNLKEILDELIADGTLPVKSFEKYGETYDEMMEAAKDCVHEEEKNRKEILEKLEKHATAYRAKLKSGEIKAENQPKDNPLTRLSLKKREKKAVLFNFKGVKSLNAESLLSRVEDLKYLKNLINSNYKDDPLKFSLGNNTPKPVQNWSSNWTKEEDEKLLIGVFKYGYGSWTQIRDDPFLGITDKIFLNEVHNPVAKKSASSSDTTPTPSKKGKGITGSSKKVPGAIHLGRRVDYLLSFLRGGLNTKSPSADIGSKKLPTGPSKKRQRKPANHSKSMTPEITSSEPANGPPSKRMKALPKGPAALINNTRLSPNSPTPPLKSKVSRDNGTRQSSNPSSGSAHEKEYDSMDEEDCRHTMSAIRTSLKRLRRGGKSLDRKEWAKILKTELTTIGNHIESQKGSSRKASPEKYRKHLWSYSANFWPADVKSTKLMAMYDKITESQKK

Protein translocase subunit SecA (Escherichia coli (strain K12)), sequence (P10408 whole entry): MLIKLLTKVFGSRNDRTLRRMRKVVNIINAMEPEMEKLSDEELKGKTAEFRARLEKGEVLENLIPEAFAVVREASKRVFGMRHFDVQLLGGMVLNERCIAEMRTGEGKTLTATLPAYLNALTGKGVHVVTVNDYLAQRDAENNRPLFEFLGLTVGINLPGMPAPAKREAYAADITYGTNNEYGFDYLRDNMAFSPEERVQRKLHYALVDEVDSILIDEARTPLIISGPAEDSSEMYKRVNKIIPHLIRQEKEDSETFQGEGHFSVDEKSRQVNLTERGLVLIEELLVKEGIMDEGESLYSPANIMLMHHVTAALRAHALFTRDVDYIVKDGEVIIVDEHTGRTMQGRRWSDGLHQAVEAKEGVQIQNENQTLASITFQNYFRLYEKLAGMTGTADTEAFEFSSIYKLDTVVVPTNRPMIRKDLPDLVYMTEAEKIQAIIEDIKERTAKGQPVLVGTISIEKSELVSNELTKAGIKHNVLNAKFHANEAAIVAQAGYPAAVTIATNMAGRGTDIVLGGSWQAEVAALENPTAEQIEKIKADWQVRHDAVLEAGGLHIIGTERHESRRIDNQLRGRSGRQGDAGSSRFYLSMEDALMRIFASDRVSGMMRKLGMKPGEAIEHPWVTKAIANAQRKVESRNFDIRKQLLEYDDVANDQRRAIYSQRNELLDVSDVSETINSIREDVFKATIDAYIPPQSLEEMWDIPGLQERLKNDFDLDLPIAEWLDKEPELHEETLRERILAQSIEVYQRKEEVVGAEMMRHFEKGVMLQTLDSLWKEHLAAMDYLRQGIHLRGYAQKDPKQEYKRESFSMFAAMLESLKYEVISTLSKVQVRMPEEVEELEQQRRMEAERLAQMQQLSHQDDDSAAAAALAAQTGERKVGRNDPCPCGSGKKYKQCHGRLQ

For `Cc1nc(CN(C)C2CCN(Cc3sc(C)nc3C)C2)no1` (stereo not drawn), the Percent Effect in [1] is -3.5%; in test [2] it was 7.89%; in test [3] it was -14.6%; in test [4], 4.01%; in test [5], 7.38%; in test [6], 0%. The Percent Effect is 20.6% in test [7]; 2.16% in [8]; 4.43% in test [9]; 11.1% in test [10]; -3.08% in [11].

On to `CCO[C@@H]1CC[C@H]2[C@H]1OCCN2C(=O)C1CCOCC1`, for which the Percent Effect in [1] is -5.85%; in test [2], 21.6%; in test [3], -7.07%; in test [4] it was 5.16%; in [5], 3.32%; in test [6], 3.33%. The Percent Effect was 18.2% in test [7]; 2.97% in [8]; 10.9% in test [9]; 1.22% in [10]; -4.28% in [11].

As to `NC(=O)C1CCN(CCc2ccc(NC(=O)C3CCC3)cc2)CC1`, the Percent Effect in test [1] is -4.73%; in test [2], 8.11%; in test [3], -5.62%; in test [4], 9.13%; in [5], 2.14%; in [6], -0.554%. Further, the Percent Effect was 2.87% in test [7]; 6.62% in test [8]; 6.93% in test [9]; 23.2% in [10]; -5.51% in test [11].

Regarding `Cc1csc(C2CCCN(C(=O)c3ccc(=O)n(C)n3)C2)n1` (stereo not drawn), the Percent Effect was -1.5% in [1]; 0% in [2]; -1.05% in test [3]; -7.99% in [4]; -4.2% in test [5]; 2.23% in [6]. The Percent Effect is 1.97% in test [7]; -5.09% in test [8]; -1.07% in [9]; -1.24% in test [10]; -2.21% in test [11].

For the molecule `Cc1nnc(C(C)N2CCN(Cc3ccc(C#N)cc3)CC2)o1` (stereo not drawn), the Percent Effect in [1] was -3.48%; in [2] it was 8.11%; in test [3] it was -6.14%; in test [4], 9.9%; in test [5], -8.77%; in test [6] it was 27.7%. Besides, the Percent Effect in test [7] was -5.22%; in [8], 5.6%; in [9], 0.493%; in test [10], 3.7%; in test [11], 0.608%.

Consider `O=C(NCCNCC1CNc2ccnn2C1)c1ccc(F)cc1` (stereo not drawn), for which the Percent Effect in test [1] is -2.2%; in test [2] it was 8.11%; in test [3], -6.99%; in test [4], 25.4%; in test [5], 8.3%; in test [6] it was 0.476%. Also, the Percent Effect was 11.6% in test [7]; -0.126% in [8]; 5.82% in [9]; 14.6% in [10]; -2.41% in test [11].

Consider `CN1CC(=O)N(c2cccnc2)CC12CCN(C(=O)c1cccnc1)C2` (stereo not drawn), for which the Percent Effect in [1] was 1.61%; in test [2], 10.7%; in [3], 11%; in [4], -7.78%; in [5], -3.09%; in test [6] it was -53.9%. In addition, the Percent Effect is 14.5% in [7]; 2.71% in [8]; 6.25% in [9]; 10% in [10]; -5.77% in test [11].

Regarding `CSc1ncccc1C(=O)N1CCC(c2nc3c(C)cccc3[nH]2)CC1`, the Percent Effect in test [1] was -5.33%; in [2], 20.8%; in [3] it was 6.84%; in [4], 10.4%; in test [5], 3.83%; in [6], -5.52%. Also, the Percent Effect in [7] is 16.1%; in [8], 3.12%; in [9], 7.53%; in [10] it was 13.6%; in test [11], -10.4%.
